Compound activity deposited in PubChem BioAssay by National Center for Advancing Translational Sciences (NCATS).
Mito fusion act = blocks mitochondrial division or promotes mitochondrial fusion | S. cerevisiae fusion-defective mutant growth rescue, CellTiterGlo 48 h | Potency, µM (titrated, usually from 46.1 µM), without a hit: top-dose growth rescue (activation), usual class: activators | 320,000 compounds, 0.23% hits; note: % of control where 0% means no effect; nearly all actives have a fitted effect of over 45% in size
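S. cerevisiae fusion-defective temperature-sensitive mutants (e.g. fzo1-1, mgm1-5) grown 48 h at 37C in YPEG (ethanol/glycerol non-fermentable) medium with 23 nl compound per well; growth rescue read as CellTiterGlo luminescence.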
aSyn yeast inh = alpha-synuclein toxicity inhibition in yeast; Yeast expressing alpha-synuclein, growth rescue, BacTiter-Glo, 24 h; Potency, µM (titrated, usually from 46.1 µM), for inactives: at the highest dose growth rescue (activation), usual class: activators; 370,000 compounds, 0.14% hits; note: % of control where 0% means no effect; nearly all actives have a fitted effect of over 65% in size
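Screening used galactose-induced yeast with toxic alpha-synuclein levels, exposed to compound for 24 hr at 30 deg C. Cell growth, read with BacTiter-Glo luminescence, gave the measured signal.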
FUS suppressor = FUS proteinopathy suppression in yeast; S. cerevisiae FUS-expressing, growth rescue, OD600, 24 h; Potency, µM (titrated, usually from 76.6 µM), hits mostly activators; 390,000 compounds, 0.24% hits; AID 1347120;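 note: plate controls were DMSO vehicle for no effect and reference control for full effect; nearly all actives have a fitted effect of over 55% in size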
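Yeast expressing FUS under galactose induction, OD 0.005 in 2% galactose medium; compounds in a dilution series, 24 h at 30C. Growth rescue by absorbance at 600 nm; CP55940 positive control, DMSO negative.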
Abeta yeast res = restores growth of yeast expressing A-beta42 peptide | yeast expressing A-beta42, growth rescue, OD600, 48 h; response scale: 0% DMSO, 100% iron-clioquinol control | Potency, µM (highest dose often 46.1 µM), usual class: activators | 410,000 compounds, 0.063% hits; note: nearly all actives have a fitted effect of over 55% in size
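Yeast A-beta toxicity model in growth medium with pinned compounds, 48 h at 30 C; growth read as absorbance at 600 nm. Normalized to FeCl3/clioquinol equimolar mix (positive) and DMSO (negative).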
TDP-43 yeast inh = inhibitors of TDP-43 toxicity in yeast; 410,000 compounds, 1.8% hits; TDP-43 expressing yeast growth rescue, BacTiter-Glo, 24 h; Potency, µM (doses to about 46.1 µM), inactives show top-dose growth rescue (activation), most hits filed as activators; note: % of control where 0% means no effect; nearly all actives have a fitted effect of over 50% in size
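Growth rescue of TDP-43-toxic yeast measured as ATP luminescence (BacTiter-Glo). Cells grown to mid-log in raffinose, induced in galactose at OD600=0.02, exposed to compound 24 hr at 30 deg C.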
* = called active by the depositor. Rows were chosen to be rich in hits. Some 2.2% of all compounds tested hit in one or more screens of this group. Calls come from the whole dose curve; as a rule, active = well fitted curve in the direction sought with a large enough effect; inconclusive = small, poorly fitted or top-dose-only effect, or another doubt; inactive = no such curve, though single readings can be large; an effect the other way counts as inactive or inconclusive. Potency is the fitted concentration of half-maximal effect.

What do the screens show for `CCOC(=O)C1CCCN(C(=O)c2sc3nc(-c4ccc(OC)cc4)cn3c2C)C1` (configuration not stated)?
Mito fusion act: 3%; FUS suppressor: inconclusive; Abeta yeast res: inactive; TDP-43 yeast inh: 11µM*

How did NC(=O)c1c(NC(NC(=O)c2ccco2)C(=O)c2ccc(Cl)cc2)sc2c1CCCC2 (configuration not stated) do in these assays?
Mito fusion act: 7%; aSyn yeast inh: 10%; FUS suppressor: inconclusive; Abeta yeast res: inactive; TDP-43 yeast inh: -16%

What do the screens show for `O=C(NCCc1ccccc1)c1cc(=O)c2ccccc2o1`?
Mito fusion act: 7%; aSyn yeast inh: -3%; FUS suppressor: inactive; Abeta yeast res: inactive; TDP-43 yeast inh: -1%

Results for CC1CCCCN1c1ncnc(N)c1[N+](=O)[O-] (configuration not stated) ?
Mito fusion act: 3%; aSyn yeast inh: 15%; FUS suppressor: inactive; Abeta yeast res: inactive; TDP-43 yeast inh: 11%

Results for N#C/C(=C\Nc1ccccc1O)c1nc2ccccc2o1 ?
Mito fusion act: inconclusive; aSyn yeast inh: -40%; FUS suppressor: inactive; Abeta yeast res: inactive; TDP-43 yeast inh: 7.1µM*

Results for CC(C)c1ccc(Nc2n[nH]c(=S)s2)cc1 ?
aSyn yeast inh: -1%; FUS suppressor: inactive; Abeta yeast res: inactive; TDP-43 yeast inh: 14µM*

How did CCOC(=O)N1CCN(S(=O)(=O)c2ccc(C(=O)NNc3nc4cc(C)cc(C)c4s3)cc2)CC1 do in these assays?
Mito fusion act: -2%; aSyn yeast inh: 2%; FUS suppressor: inactive; Abeta yeast res: inactive; TDP-43 yeast inh: 5.6µM*

What do the screens show for `CN(C)c1ccc(/C=C/c2ccnc3ccccc23)cc1`?
aSyn yeast inh: -17%

What do the screens show for `O=C(Cc1ccc(S(=O)(=O)N2CCOCC2)s1)Nc1nc2c(s1)CCCC2`?
Mito fusion act: 0%; aSyn yeast inh: -9%; FUS suppressor: 8.9µM*; Abeta yeast res: inactive; TDP-43 yeast inh: -22%

What do the screens show for `Cc1nc(S(=O)(=O)c2cccc(Cl)c2)nc2c1CCC2`?
Mito fusion act: 5%; aSyn yeast inh: inconclusive; Abeta yeast res: inactive; TDP-43 yeast inh: 14µM*

Results for O=C(Nc1nnc(-c2cccs2)o1)c1cccc(F)c1 ?
aSyn yeast inh: 29%; FUS suppressor: inactive; Abeta yeast res: 11µM*; TDP-43 yeast inh: 13µM*

Results for Cc1nc2nc(SCC(=O)NCCc3ccc(Cl)cc3)nn2c(C)c1Cc1ccccc1Cl ?
FUS suppressor: inconclusive; Abeta yeast res: inactive; TDP-43 yeast inh: inconclusive

What do the screens show for `Cc1ccc2c(c1)C(=O)C(=O)N2CCCOc1ccccc1`?
Mito fusion act: 0%; aSyn yeast inh: -2%; FUS suppressor: inactive; Abeta yeast res: inactive; TDP-43 yeast inh: 28%

What do the screens show for `O=c1[nH]c(Sc2ccc([N+](=O)[O-])cc2[N+](=O)[O-])nc2ccccc12`?
aSyn yeast inh: -16%; FUS suppressor: inactive; Abeta yeast res: inactive; TDP-43 yeast inh: 13µM*

What do the screens show for `O=C(Nc1ccc(Cl)c(Cl)c1)N1CCSCC1`?
Mito fusion act: 9%; aSyn yeast inh: -1%; FUS suppressor: inactive; Abeta yeast res: inactive; TDP-43 yeast inh: 13µM*

What do the screens show for `C[C@H](NC(=O)c1nc[nH]c1C(=O)N[C@@H](Cc1ccccc1)C(=O)OC(C)(C)C)c1ccccc1`?
Mito fusion act: 10%; aSyn yeast inh: 8%; FUS suppressor: inconclusive; Abeta yeast res: inactive; TDP-43 yeast inh: 16%

What do the screens show for `CCOC(=O)C1(C)CCN1C(=O)c1ccc(C(F)(F)F)cc1` (configuration not stated)?
aSyn yeast inh: -1%; FUS suppressor: inactive; Abeta yeast res: inactive; TDP-43 yeast inh: 10%

How did COc1ccc(-c2ccc(=O)n(CC(=O)Nc3ccc(C)cc3C)n2)cc1 do in these assays?
FUS suppressor: inactive; Abeta yeast res: inactive; TDP-43 yeast inh: 24%

What do the screens show for `COC(=O)c1cccc(CN2C(=O)SC(Nc3ccccc3C)C2=O)c1` (configuration not stated)?
FUS suppressor: inactive; Abeta yeast res: inactive; TDP-43 yeast inh: inconclusive
